Inconclusive results are not listed. Where a call stands in place of a potency, no number is given. Activity calls are given as the source filed them. Calls come from the whole dose curve; as a rule, active = well fitted cell-killing curve with a large enough effect in the repeat runs; inconclusive = weak or mixed curves; inactive = flat fitted curve, though single readings scatter.

This passage reports Potency results from PubChem BioAssay (Tox21).

The nature of this assay: qHTS RealTime-Glo MT Cell Viability Assay in HepG2 cells - 8 hour (AID 1224873). Note: nearly all actives have a fitted effect of over 55% in size. To be noted: RealTime-Glo luminescence; series mostly up to 76.8 µM. A digest of the protocol: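 Real-time viability: cells seeded at 600 per well together with NanoLuc and cell-permeant prosubstrate, compounds added after 5 h incubation. Luminescence tracked at 0, 8, 16, 24, 32 and 40 h of exposure.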
As to `CC1=CCC(C(C)(C)O)CC1` (centres undefined), the Potency entry was “inactive”.
The result for `Nc1ncn([C@@H]2O[C@H](CO)[C@@H](O)[C@H]2O)c(=O)n1` reads “inactive”; that for `CCOC(=O)C(C#N)=C(c1ccccc1)c1ccccc1`, “inactive”.
Take `CCC(C)(O)CCCC(C)C` (centres undefined): the Potency result is “inactive”.
The result for `CCCCNS(=O)(=O)c1ccccc1` reads “inactive”; that for `CC(C)CC(C)(O)C#CC(C)(O)CC(C)C` (centres undefined), “inactive”.
For `c1ccc2c(c1)c1cccc3ccc4cccc2c4c31` the value was “inactive”; for `O=C(/C=C/c1ccccc1)OCc1ccccc1`, “inactive”.
As for `CC(C)(C)NC(=O)[C@H]1CC[C@H]2[C@@H]3CC[C@H]4NC(=O)C=C[C@]4(C)[C@H]3CC[C@]12C`, the Potency entry is “inactive”.
As to `CCCc1c(OCCCCc2nn[nH]n2)ccc(C(C)=O)c1O`, the Potency result was “inactive”.
For `CCCCCCCCCCCO` the value was “inactive”; for `COc1ccc(OC)c(C(O)CNC(=O)CN)c1` (centres undefined), “inactive”.
With `COC(=O)Nc1nc2ccc(S(=O)c3ccccc3)cc2[nH]1` (centres undefined), the Potency result was “inactive”.
For `Cc1ncc[nH]1` the value was “inactive”; for `Cc1ccc(C(=O)c2cc(O)c(O)c([N+](=O)[O-])c2)cc1`, “inactive”; for `CN1C(C(=O)Nc2ccccn2)=C(O)c2ccccc2S1(=O)=O`, “inactive”.
For `Cc1c(OCC(F)(F)F)ccnc1CS(=O)c1nc2ccccc2[nH]1` (centres undefined) the value was “inactive”; for `Nc1ccc(Nc2ccccc2)cc1`, “inactive”.
On to `COc1cc([C@@H]2c3cc4c(cc3[C@H](O)[C@H]3COC(=O)[C@H]23)OCO4)cc(OC)c1OC`, for which the Potency result is “inactive”.
For `CC(C)OC=O`, the Potency entry is “inactive”.
As to `OC(CCl)CCl`, the Potency result is “inactive”.
As for `CC(C)OB(OC(C)C)OC(C)C`, the Potency entry is “inactive”.
For `C[Si](C)(C)O[Si](C)(C)C` the value was “inactive”; for `c1cc(-c2ccncc2)ccn1`, “inactive”; for `NNc1ccc(C(=O)O)cc1`, “inactive”.
For `O=C(OCc1ccccc1)c1ccccc1O` the value was “inactive”; for `NC=O`, “inactive”.
`Cc1cc2nc3c(=O)[nH]c(=O)nc-3n(C[C@H](O)[C@H](O)[C@H](O)CO)c2cc1C`: the Potency entry was “inactive”.
For `Nc1ncnc2nc[nH]c12` the value was “inactive”; for `CC(CCC(=O)O)(c1ccc(O)cc1)c1ccc(O)cc1`, “inactive”.
For `C=C(C)C1CC=C(C)CC1` (centres undefined) the value was “inactive”; for `Cc1[nH]c(=O)c(C#N)cc1-c1ccncc1`, “inactive”.
On to `O=C(c1ccccc1)c1ccc(O)cc1O`, for which the Potency result is “inactive”.
The result for `CCCCCCCCCC(=O)OC` reads “inactive”.
`Cc1cccc(C(=O)O)c1`: the Potency entry was “inactive”.
For `c1ccc(Nc2ccccc2)cc1` the value was “inactive”; for `CCCC(=O)O`, “inactive”.
For `O=[N+]([O-])c1ccc2c(c1)Cc1ccccc1-2` the value was “inactive”.
On to `OCCO`, for which the Potency entry was “inactive”.
